In PubChem BioAssay AID1159580 (chemical genetic matrix, 2015):
Values joined by “and” are separate entries in the source; they are usually repeats but may differ in a detail not shown here. Identical values can stand only once. The whole screen tested about 5,500 compounds, of which about 2,000 (36%) were called active. About 18% were inconclusive and are not listed. No stated cut-off is given here; in the data, active means normalized growth mostly below about 0.91 (no sharp cut-off); inconclusive means no clear call, values can overlap the other calls; inactive means mostly above about 0.92. Some of the results follow.

Assay: chemical genetic growth profiling, strain panel (AID 1159580);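 further: tested at 20 µM; growth read once vehicle control cultures reached saturation at 30 °C; 1 = growth at the plate median or of vehicle wells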
Settings: S. cerevisiae deletion strains, growth OD

Measured: normalized growth

O=C(O)c1nc2cc(Cl)c(Cl)cc2[nH]c1=O
inactive: locus YAL013W, strain DEP1, stronger effect = lower value 1.02 | locus YAL021C, strain ccr4, stronger effect = lower value 0.995 | locus YAL026C, strain drs2, stronger effect = lower value 1.03 | locus YAL030W, strain snc1, stronger effect = lower value 1.01 | locus YBL061C, strain skt5, stronger effect = lower value 1.01 | locus YBR009C, strain hhf1, stronger effect = lower value 1.04 | locus YBR021W, strain FUR4, stronger effect = lower value 1.02 | locus YBR023C, strain chs3, stronger effect = lower value 1.03 | locus YBR171W, strain sec66, stronger effect = lower value 1.04 | locus YBR229C, strain ROT2, stronger effect = lower value 1.01 | locus YBR231C, strain swc5, stronger effect = lower value 1.02 | locus YBR279W, strain paf1, stronger effect = lower value 1.01 | locus YCL011C, strain gbp2, stronger effect = lower value 1.02 | locus YCL016C, strain dcc1, stronger effect = lower value 1.01 | locus YCL029C, strain bik1, stronger effect = lower value 0.99 | locus YCL061C, strain MRC1, stronger effect = lower value 1.03 | locus YCL069W, strain vba3, stronger effect = lower value 1.01 | locus YCR088W, strain abp1, stronger effect = lower value 1.01 | locus YDL005C, strain med2, stronger effect = lower value 1.02 | locus YDL035C, strain GPR1, stronger effect = lower value 1.01 | locus YDL040C, strain nat1, stronger effect = lower value 0.995 | locus YDL074C, strain BRE1, stronger effect = lower value 1.03 | locus YDL101C, strain DUN1, stronger effect = lower value 1.02 | locus YDL134C, strain PPH21, stronger effect = lower value 1 | locus YDL185W, strain tfp1, stronger effect = lower value 0.956 | locus YDL192W, strain arf1, stronger effect = lower value 0.993 | locus YDR001C, strain nth1, stronger effect = lower value 1.01 | locus YDR069C, strain doa4, stronger effect = lower value 1.04 | locus YDR101C, strain arx1, stronger effect = lower value 1.01 | locus YDR137W, strain rgp1, stronger effect = lower value 0.974 | locus YDR150W, strain NUM1, stronger effect = lower value 0.978 | locus YDR159W, strain sac3, stronger effect = lower value 1.01 | locus YDR162C, strain NBP2, stronger effect = lower value 1.03 | locus YDR195W, strain ref2 1.04 | locus YDR297W, strain sur2, stronger effect = lower value 1.01 | locus YDR318W, strain mcm21, stronger effect = lower value 0.994 | locus YDR334W, strain swr1, stronger effect = lower value 1.02 | locus YDR335W, strain msn5, stronger effect = lower value 1.02 | locus YDR388W, stronger effect = lower value 1.01 | locus YDR392W, strain spt3, stronger effect = lower value 0.968 | locus YDR502C, strain sam2, stronger effect = lower value 1.01 | locus YEL003W, strain gim4, stronger effect = lower value 1.03 | locus YEL037C, strain rad23, stronger effect = lower value 1.02 | locus YEL061C, strain CIN8 (second series), stronger effect = lower value 1.02 | locus YEL061C, strain CIN8, stronger effect = lower value 0.998 | locus YER015W, strain faa2, stronger effect = lower value 1.01 | locus YER016W, strain bim1, stronger effect = lower value 1.01 | locus YER110C, stronger effect = lower value 0.992 | locus YER111C, strain swi4, stronger effect = lower value 1.03 | locus YER155C, strain BEM2 (second series), stronger effect = lower value 1.03 | locus YER155C, strain BEM2, stronger effect = lower value 0.996 | locus YER167W, strain BCK2, stronger effect = lower value 1 | locus YFR010W, strain ubp6, stronger effect = lower value 1.03 | locus YGL078C, strain dbp3, stronger effect = lower value 0.992 | locus YGL086W, strain mad1, stronger effect = lower value 0.979 | locus YGL167C, strain pmr1, stronger effect = lower value 1.01 | locus YGL173C, strain kem1, stronger effect = lower value 1.02 | locus YGL227W, strain vid30, stronger effect = lower value 1.02 | locus YGL240W, strain doc1, stronger effect = lower value 1.03 | locus YGL248W, strain PDE1, stronger effect = lower value 1.01 | locus YGL253W, strain hxk2, stronger effect = lower value 1.03 | locus YGR078C, strain PAC10, stronger effect = lower value 1.03 | locus YGR135W, strain pre9, stronger effect = lower value 1.02 | locus YGR229C, strain SMI1, stronger effect = lower value 1.07 | locus YGR252W, strain gcn5, stronger effect = lower value 1 | locus YHR013C, strain ard1, stronger effect = lower value 0.994 | locus YHR027C, strain rpn1, stronger effect = lower value 1.02 | locus YHR030C, strain SLT2, stronger effect = lower value 0.995 and 0.994 | locus YHR079C, strain IRE1 (second series), stronger effect = lower value 0.997 | locus YHR079C, strain IRE1, stronger effect = lower value 0.999 | locus YHR094C, strain hxt1, stronger effect = lower value 0.983 | locus YHR129C, strain ARP1, stronger effect = lower value 1.01 | locus YHR142W, strain chs7, stronger effect = lower value 0.984 | locus YHR200W, strain rpn10, stronger effect = lower value 0.99 | locus YIL066C, strain RNR3, stronger effect = lower value 1 | locus YIL073C, strain SPO22, stronger effect = lower value 0.946 | locus YIR030C, strain dcg1, stronger effect = lower value 0.992 | locus YJL092W, strain hpr5, stronger effect = lower value 1.02 | locus YJL095W, strain BCK1 (second series), stronger effect = lower value 1 | locus YJL095W, strain BCK1, stronger effect = lower value 1.05 and 0.986 | locus YJL115W, strain asf1, stronger effect = lower value 1.02 | locus YJL129C, strain trk1, stronger effect = lower value 1.01 | locus YJL134W, strain LCB3, stronger effect = lower value 0.994 | locus YJL154C, strain vps35, stronger effect = lower value 1 | locus YJL164C, strain tpk1, stronger effect = lower value 0.999 | locus YJL166W, strain qcr8, stronger effect = lower value 1.02 | locus YJL168C, strain set2, stronger effect = lower value 1.01 | locus YJL187C, strain SWE1 (second series), stronger effect = lower value 1.01 | locus YJL187C, strain SWE1, stronger effect = lower value 1.02 | locus YJR043C, strain POL32, stronger effect = lower value 1.02 | locus YJR066W, strain TOR1, stronger effect = lower value 0.985
